GALK inhibitor: qHTS Assay for Inhibitors of Human Galactokinase (GALK): NCGC Sytravon Library Screen; P51570; recombinant GALK, Kinase-Glo ATP luminescence, 1 h; 44,000 tested, under 10 active; AID 1347072, 2019; Potency, µM (titrated, usually from 57.5 µM), for inactives: at the highest dose activity, negative = inhibition, usual class: inhibitors;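 note: plate controls were full GALK reaction for no effect and reaction lacking GALK for full effect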
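5 nM GALK; 35 uM ATP; 100 uM D-galactose; 20 mM HEPES pH 8.0, 5 mM MgCl2, 60 mM NaCl, 1 mM DTT, 0.01% BSA; 1 h RT; Kinase-Glo Plus luminescence.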
HTT-AS promoter: Primary qHTS for Identification of Small Molecule Activators of Huntingtin-Antisense Promoter Activity; HEK293 HTT-AS promoter firefly luciferase reporter, 24 h; response scale: percent change from vehicle, -100% = no light; Potency, µM (doses to about 57.5 µM), for the others: top-dose activity change, positive = activation, usual class: activators; 0.24% of 48,000 active; AID 1508624, 2021; note: potency is the fitted concentration of half-maximal effect; nearly all actives have a fitted effect of over 55% in size
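Luminescence was read after Dual-Glo reagent and a 10 min room-temperature incubation. Values were normalized to vehicle (0% activity) and zero RLU (-100% activity). Reporter HEK293 cells had been exposed to compounds (up to 57.5 uM final) for 24 h.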
HTT promoter inh: Primary qHTS for Identification of Small Molecule Inhibitors of Huntingtin Promoter Activity | HEK293 HTT promoter firefly luciferase reporter, 24 h | Potency, µM (top dose mostly 57.5 µM), for the others: at the top dose activity change, negative = inhibition, hits mostly inhibitors | 0.93% of 48,000 active | AID 1508623, 2021; note: potency is the fitted concentration of half-maximal effect; nearly all actives have a fitted effect of over 50% in size
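Firefly luciferase signal from promoter-reporter HEK293 cells was scaled between vehicle (0%) and zero RLU (-100%). Compounds were tested at final concentrations of up to 57.5 uM over 24 h at 37 degrees C. PTC124 at 50 uM final served as control inhibitor.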
OvCa metastasis: Primary qHTS assay for Inhibitors of ovarian cancer metastasis using an organotypic tumor microenvironment (TME) model; Potency, µM (titrated, usually from 45.8 µM), without a hit: at the highest dose activity change, negative = inhibition, hits mostly inhibitors; AID 1963576, 2024; SKOV3ip1-GFP adhesion/invasion on 3D omental model, fluorescence; 0.1% of 46,000 active;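 note: potency is the fitted concentration of half-maximal effect; plate controls were DMSO wells for no effect and tomatine positive control wells for full effect; nearly all actives have a fitted effect of over 65% in size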
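A 3D layer of primary human omental fibroblasts, mesothelial cells, fibronectin and collagen I, grown 48 hr, received SKOV3ip1-GFP cells in serum-free medium plus compounds at 0.36-46 umol/L. After 2 hr RT and 16 hr 37 C, fixed adherent GFP cells were counted; normalized to DMSO and tomatine.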
TSG101-PTAP inh: qHTS Validation Assay for Inhibitors of HIV-1 Budding by Blocking the Interaction of PTAP/TSG101: Sytravon Library Screen; Tumor susceptibility gene 101 protein (Homo sapiens), Q99816; Potency, µM (doses to about 115 µM), hits mostly inhibitors; AID 1347069, 2019; 44,000 tested, under 10 active; Fluorescence polarization, FITC-PTAP peptide/Tsg101, 20 min; note: potency is the fitted concentration of half-maximal effect; 0% is about no effect
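The Tsg101 binding domain, at 10 uM final, is mixed with compound and a FITC peptide bearing the PTAP motif (50 nM final). After 20 min at r.t., polarization is measured; actives defined by CRC class, efficacy cut-off 60% inhibition.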
NTMT1 inhibitor: Primary qHTS for Inhibitors of N-terminal methyltransferase 1 (NTMT1): MTaseGlo Assay; Potency, µM (series often up to 114 µM), without a hit: at the highest dose activity change, negative = inhibition, actives largely listed as inhibitors; NTMT1 MTase-Glo SAH luminescence, purified enzyme; AID 1645870, 2021; 2.5% of 59,000 active; N-terminal Xaa-Pro-Lys N-methyltransferase 1 (Homo sapiens), Q9BV86;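 note: potency is the fitted concentration of half-maximal effect; plate controls were DMSO vehicle for no effect and no enzyme for full effect; nearly all actives have a fitted effect of over 65% in size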
Target sequence (Q9BV86 whole entry, looked up): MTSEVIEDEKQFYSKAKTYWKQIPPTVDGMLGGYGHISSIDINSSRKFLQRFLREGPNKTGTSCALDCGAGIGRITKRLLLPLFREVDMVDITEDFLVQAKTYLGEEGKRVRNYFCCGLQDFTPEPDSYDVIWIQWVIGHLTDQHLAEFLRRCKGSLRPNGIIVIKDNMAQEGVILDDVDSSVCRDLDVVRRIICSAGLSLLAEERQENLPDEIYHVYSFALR
CLK4 inh: Confirmation Assay for Inhibitors of CDC-like Kinase 4 (Kinase-Glo Assay): SAR round 2. shares compounds with NTMT1 inhibitor. recombinant Clk4, Kinase-Glo ATP luminescence, 4.5 h. 90% of 90 active. AID 493204, 2011. Potency, µM (titrated, usually from 76.9 µM), for inactives: top-dose activity, negative = inhibition, hits mostly inhibitors
Sfp inh SAR2: qHTS Assay for Inhibitors of Bacillus subtilis Sfp phosphopantetheinyl transferase (PPTase): SAR Round 2; 87% of 230 active; AID 602370, 2012; shares compounds with NTMT1 inhibitor; Potency, µM (doses to about 57.1 µM), for the others: top-dose activity change, negative = inhibition, actives largely listed as inhibitors; purified Sfp enzyme, PPTase activity, qHTS
hGST A1-1 inh: qHTS Assay for Inhibitors of Bacillus subtilis Sfp phosphopantetheinyl transferase (PPTase): SAR in hGST A1-1; shares compounds with NTMT1 inhibitor; hGST A1-1 enzyme activity counter-screen, qHTS; Potency, µM (top dose mostly 114 µM), without a hit: at the top dose activity change, negative = inhibition, most hits filed as inhibitors; 55 tested, under 10 active; AID 602391, 2012
USP2a K63: Confirmation Assay for Inhibitors of Ubiquitin-specific Protease USP2a Using CHOP2 as the Reporter: K633 | 80% of 30 active | Potency, µM (highest dose often 57.5 µM), for the others: at the highest dose activity change, negative = inhibition, usual class: inhibitors | shares compounds with NTMT1 inhibitor | USP2 cleavage of DiUb K63-3IQF, fluorescence kinetic
Casp6 counter: qHTS for Inhibitors of Ubiquitin-specific Protease USP2a Using CHOP2 as the Reporter: Caspase 6 Assay | AID 652277, 2013 | activity change, negative = inhibition, % at 46.1 µM | shares compounds with NTMT1 inhibitor | 30 tested, under 10 active | Caspase 6 enzyme, Caspase-Glo 6 luminescence
Target sequence (P55212 whole entry, looked up): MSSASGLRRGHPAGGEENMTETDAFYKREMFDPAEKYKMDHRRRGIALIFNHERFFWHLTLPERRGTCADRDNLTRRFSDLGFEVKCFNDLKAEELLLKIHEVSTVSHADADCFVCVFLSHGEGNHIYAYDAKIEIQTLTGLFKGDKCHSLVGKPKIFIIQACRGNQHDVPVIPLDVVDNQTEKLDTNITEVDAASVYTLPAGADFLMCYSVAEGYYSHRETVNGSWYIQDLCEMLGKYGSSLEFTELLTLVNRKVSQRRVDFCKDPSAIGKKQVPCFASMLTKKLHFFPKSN
HSD17B4 inh: Extended Characterization of HPGD Inhibitors: Counterscreen Against HSD17b4; AID 743187, 2013; shares compounds with NTMT1 inhibitor; Potency, µM (highest dose often 57.1 µM), for the others: at the top dose activity change, negative = inhibition, actives largely listed as inhibitors; 10% of 230 active; purified HSD17B4, estradiol/NAD+, NADH fluorescence
ALDH1A1 inh: Extended Characterization of HPGD Inhibitors: Counterscreen Against ALDH1A1; Potency, µM (doses to about 57.1 µM), inactives show top-dose activity change, negative = inhibition, actives largely listed as inhibitors; 93% of 230 active; recombinant ALDH1A1, NADH fluorescence, propionaldehyde/NAD+; shares compounds with NTMT1 inhibitor
NNMT counter: Counterscreen qHTS for Inhibitors of N-terminal methyltransferase 1 (NTMT1): NNMT MTaseGlo assay; shares compounds with NTMT1 inhibitor; NNMT MTase-Glo luminescence, SAH detection; Potency, µM (top dose mostly 57.1 µM), inactives show at the highest dose activity, negative = inhibition, actives largely listed as inhibitors; 10% of 120 active; AID 1645878, 2021
The depositor's hits bear a star; i = inactive; ? = inconclusive; / = no result given; ! = not active in a repeat; [ ] = dose if it differs, or a comment. In the library only some 2.5% were active in any assay of this set; here they are far more common. Calls come from the whole dose curve; as a rule, active = well fitted curve in the direction sought with a large enough effect; inconclusive = small, poorly fitted or top-dose-only effect, or another doubt; inactive = no such curve, though single readings can be large; an effect the other way counts as inactive or inconclusive.

SMILES	GALK inhibitor	HTT-AS promoter	HTT promoter inh	OvCa metastasis	TSG101-PTAP inh	NTMT1 inhibitor	others
COc1ccccc1NC(=O)C1=C(C)NC(Nc2nc3ccccc3o2)=NC1c1ccccc1Br (configuration not stated)	/	/	/	/	/	16%
O=C(O)c1ccc2c(c1)nc(Nc1cccc(Cl)c1)c1ccncc12	/	-11%	?	-5%	/	14µM*!	NNMT counter=?
Cc1ccc(-c2cc(C(=O)Nc3ccc(-n4cccn4)cc3)c3ccccc3n2)cc1C	/	/	/	/	/	-12%	USP2a K63=8.6µM*;Casp6 counter=-7
OCc1ccc(-c2ccc(-c3ccc(CO)s3)o2)s1	/	-9%	-1%	i	/	?	NNMT counter=-28%[28.6 µM]
COc1cccc(Nc2ncc3ncc(=O)n(C)c3n2)c1	/	/	/	/	/	/	CLK4 inh=0.92µM*
COc1ccc(-c2cc3c(C)nc(N)nc3n(C3CCC(OCCO)CC3)c2=O)cn1 (configuration not stated)	/	-29%	?	-17%	/	0%	NNMT counter=?
CC(Cc1ccccc1)C(=O)Nc1ccc(Cl)cc1C(=O)O (configuration not stated)	/	/	/	/	/	18%	Sfp inh SAR2=-20%;hGST A1-1 inh=?;HSD17B4 inh=24µM*;ALDH1A1 inh=24µM*
CCN1CCN(Cc2ccc(Nc3ncc(F)c(-c4cc(F)c5nc(C)n(C(C)C)c5c4)n3)nc2)CC1	/	/	/	/	/	10µM*	NNMT counter=?
Cc1ccc(S(=O)(=O)Nc2cnccc2C(=O)Nc2nc(-c3cccc(C)c3)cs2)cc1	/	/	/	/	/	/	USP2a K63=1.9µM*;Casp6 counter=-14
COc1ccc(C(=O)N2CCN(c3ccc4c(c3)CCC(=O)N4)CC2)cc1OC	/	/	/	/	/	-1%
CC(=O)c1c(OCCN2CCCCC2)c(OCCC(C)c2ccc(F)cc2)c2oc(C)nc2c1C (configuration not stated)	/	/	/	/	/	?	NNMT counter=?
COc1cc(/C=C(\C#N)c2nc3ccccc3n2C)cc(OC)c1OC	0%	?	42%	1%	i	0%
Cc1ccc(-c2cc(C(=O)Nc3ccc(S(N)(=O)=O)cc3)c3cccc(C)c3n2)cc1C	/	/	/	/	/	/	USP2a K63=11µM*;Casp6 counter=?
COc1cccc(CN(C(=O)CC(C)(C)C)[C@H]2C[C@H](C(=O)N3CCNCC3)N(Cc3ccc4c(c3)OCO4)C2)c1	/	/	/	/	/	-17%[57.5 µM]
COc1ccc(CNC(=O)c2cnn(-c3ccccc3)c2-n2cccc2)cc1OC	5%	/	/	2%	i	/
CSC(Cc1ccc(Cl)cc1)C(=O)Nc1ccc(Cl)cc1C(=O)O (configuration not stated)	/	/	/	/	/	17%	Sfp inh SAR2=31%;hGST A1-1 inh=?;HSD17B4 inh=?;ALDH1A1 inh=24µM*
Cc1ccc(S(=O)(=O)Nc2cnccc2C(=O)Nc2nc(-c3ccc(-c4ccccc4)cc3)cs2)cc1	/	/	/	/	/	12%	USP2a K63=1.7µM*;Casp6 counter=-22
